# Test results reported in PubChem BioAssay (NCATS).
# Inconclusive results are not listed. Entries that show only a call come without a potency. A number with no mark means an inactive call. Active and inactive are the calls of the source. Unless noted, the call rests on the fitted dose curve.
# How the values were obtained:
# [1] = molecular target: Glucocorticoid receptor (Homo sapiens) (UniProt P04150); assay: qHTS assay for small molecule agonists of glucocorticoid receptor signaling (AID 588532; active means well fitted curve in the direction sought with a large enough effect in the signal ratio, with a control signal flat; the % refers to the signal ratio); conditions: HeLa MMTV-bla, beta-lactamase ratio, agonist, 18 h; activation: stronger effect = higher value, percent of dexamethasone control, DMSO zero
# Sequence of Glucocorticoid receptor (Homo sapiens) (P04150 whole entry, looked up): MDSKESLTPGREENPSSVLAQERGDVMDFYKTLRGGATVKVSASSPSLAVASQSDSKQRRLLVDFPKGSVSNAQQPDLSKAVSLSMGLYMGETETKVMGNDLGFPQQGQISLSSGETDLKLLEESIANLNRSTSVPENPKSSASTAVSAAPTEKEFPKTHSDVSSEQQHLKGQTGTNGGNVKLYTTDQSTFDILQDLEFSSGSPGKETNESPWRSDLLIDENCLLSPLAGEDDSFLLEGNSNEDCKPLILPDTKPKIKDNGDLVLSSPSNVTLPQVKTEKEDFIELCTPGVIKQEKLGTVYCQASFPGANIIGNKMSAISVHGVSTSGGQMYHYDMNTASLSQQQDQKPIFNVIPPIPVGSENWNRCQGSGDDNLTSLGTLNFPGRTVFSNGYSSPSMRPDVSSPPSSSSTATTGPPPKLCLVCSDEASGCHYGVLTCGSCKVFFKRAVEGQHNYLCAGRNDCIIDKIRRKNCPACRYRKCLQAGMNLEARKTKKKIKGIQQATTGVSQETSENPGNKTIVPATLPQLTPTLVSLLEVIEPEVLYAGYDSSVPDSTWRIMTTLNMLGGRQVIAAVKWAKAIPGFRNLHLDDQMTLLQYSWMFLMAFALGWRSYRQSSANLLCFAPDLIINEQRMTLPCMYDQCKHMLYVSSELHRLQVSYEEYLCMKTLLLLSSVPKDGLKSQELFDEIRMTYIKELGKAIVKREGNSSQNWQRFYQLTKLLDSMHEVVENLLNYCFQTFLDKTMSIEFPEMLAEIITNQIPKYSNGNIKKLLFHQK
# How it was run: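 Stimulation of a glucocorticoid response element-driven beta-lactamase gene was measured in HeLa cells. Responses were scaled between DMSO basal and 0.1 uM dexamethasone, then fitted for half-maximal stimulation.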
# [2] = molecular target: Peroxisome proliferator-activated receptor delta (Homo sapiens) (UniProt Q03181); assay: qHTS assay for small molecule agonists of peroxisome proliferator-activated receptor delta signaling (AID 588534)
# Sequence of Peroxisome proliferator-activated receptor delta (Homo sapiens) (Q03181 whole entry, looked up): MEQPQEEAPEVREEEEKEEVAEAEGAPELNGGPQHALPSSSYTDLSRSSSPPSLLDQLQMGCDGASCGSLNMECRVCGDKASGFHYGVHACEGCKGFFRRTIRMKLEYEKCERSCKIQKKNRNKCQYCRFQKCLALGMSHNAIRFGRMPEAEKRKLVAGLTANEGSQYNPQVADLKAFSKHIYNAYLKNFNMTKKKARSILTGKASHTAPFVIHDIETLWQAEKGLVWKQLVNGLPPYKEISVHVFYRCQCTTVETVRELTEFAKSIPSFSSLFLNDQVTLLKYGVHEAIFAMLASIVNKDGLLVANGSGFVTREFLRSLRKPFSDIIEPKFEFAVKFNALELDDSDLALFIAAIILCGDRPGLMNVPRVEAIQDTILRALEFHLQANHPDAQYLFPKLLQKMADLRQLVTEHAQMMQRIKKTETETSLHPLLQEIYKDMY
# How it was run: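 EC50 and efficacy values derive from Hill fits of a concentration series in a beta-lactamase reporter cell assay. Exposure is 18 hrs at 37 C, with CCF4 fluorescence as the readout.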
# [3] = molecular target: Vitamin D3 receptor (Homo sapiens) (UniProt P11473); assay: qHTS assay for small molecule agonists of vitamin D receptor signaling (AID 588543)
# Sequence of Vitamin D3 receptor (Homo sapiens) (P11473 whole entry, looked up): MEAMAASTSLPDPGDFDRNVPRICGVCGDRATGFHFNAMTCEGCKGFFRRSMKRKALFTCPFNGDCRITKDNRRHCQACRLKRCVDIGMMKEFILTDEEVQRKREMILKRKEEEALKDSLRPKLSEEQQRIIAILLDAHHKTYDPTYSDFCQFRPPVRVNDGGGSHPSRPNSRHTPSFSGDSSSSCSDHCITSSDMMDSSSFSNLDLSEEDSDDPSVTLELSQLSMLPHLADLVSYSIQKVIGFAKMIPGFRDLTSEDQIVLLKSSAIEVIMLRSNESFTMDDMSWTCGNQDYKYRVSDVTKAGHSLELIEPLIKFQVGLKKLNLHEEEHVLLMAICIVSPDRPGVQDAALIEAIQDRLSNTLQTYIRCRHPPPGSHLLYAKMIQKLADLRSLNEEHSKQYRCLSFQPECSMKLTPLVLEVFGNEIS
# How it was run: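 VDR-UAS-bla HEK293T cells, 2000/well, 2% charcoal-stripped FBS; compound titration 16 h at 37 C; CCF4 beta-lactamase ratio read. Normalized to 50 nM 1-alpha,25-dihydroxyvitamin D3 (100%) and DMSO; Hill fit gives EC50, efficacy.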
# [4] = molecular target: Thyroid hormone receptor beta (Homo sapiens) (UniProt P10828); assay: qHTS assay for small molecule agonists of thyroid hormone receptor beta signaling (AID 588545)
# Sequence of Thyroid hormone receptor beta (Homo sapiens) (P10828 whole entry, looked up): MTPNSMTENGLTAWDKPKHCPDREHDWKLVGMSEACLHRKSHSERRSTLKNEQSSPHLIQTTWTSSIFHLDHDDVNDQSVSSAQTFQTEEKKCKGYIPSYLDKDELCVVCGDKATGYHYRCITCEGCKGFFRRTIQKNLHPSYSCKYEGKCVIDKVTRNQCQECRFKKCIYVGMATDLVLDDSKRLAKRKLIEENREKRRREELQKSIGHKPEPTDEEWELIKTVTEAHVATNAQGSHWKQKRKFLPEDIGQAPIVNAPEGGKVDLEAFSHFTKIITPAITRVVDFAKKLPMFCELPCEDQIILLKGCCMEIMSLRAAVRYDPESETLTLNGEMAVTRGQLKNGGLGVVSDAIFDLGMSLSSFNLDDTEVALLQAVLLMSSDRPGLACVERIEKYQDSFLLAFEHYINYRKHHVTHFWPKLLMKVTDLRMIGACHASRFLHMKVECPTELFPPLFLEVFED
# How it was run: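 TR-UAS-bla-GripTite HEK 293 cells in medium with 2% charcoal/dextran FBS, 0.1 mM NEAA and 1 mM sodium pyruvate were treated with titrated compounds for 18 hrs at 37 C. Beta-lactamase reporter was read with CCF4 dye (ex 405, em 460/530 nm); EC50 from Hill fits.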
smiles,measurement,setting,value
CC1(C)[C@@H](C=C(Cl)Cl)[C@@H]1C(=O)OCc1cccc(Oc2ccccc2)c1,activation,[1],0.397%
same,outcome,[2],inactive
same,outcome,[3],inactive
same,Potency,[4],inactive
CCCCCCCCO,outcome,[2],inactive
CC(O)COC(C)(C)C (stereo unspecified),outcome,[2],inactive
CC(C)(C)C(O)/C(=C\c1ccc(Cl)cc1)n1cncn1 (stereo unspecified),outcome,[2],inactive
O=C=NC1CCC(CC2CCC(N=C=O)CC2)CC1 (stereo unspecified),outcome,[2],inactive
O=[N+]([O-])c1cccc(Cl)c1,outcome,[2],inactive
CCCOCC(C)O (stereo unspecified),outcome,[2],inactive
Cc1ccc2ncccc2c1,outcome,[2],inactive
NCCCCCCN,outcome,[2],inactive
C[C@@H]1O[C@@H](O[C@@H]2[C@@H](O)[C@H](OCCc3ccc(O)c(O)c3)O[C@H](CO[C@@H]3O[C@H](CO)[C@@H](O)[C@H](O)[C@H]3O)[C@H]2OC(=O)/C=C/c2ccc(O)c(O)c2)[C@H](O)[C@H](O)[C@H]1O,outcome,[2],inactive
O=C(O)c1ccc(C(=O)O)c(C(=O)O)c1,outcome,[2],inactive
CCOCC(=O)O,outcome,[2],inactive
CCCCCCCCCCCCCCC(=O)OC,outcome,[2],inactive
CCCCCCCCCCCCO,outcome,[2],inactive
O=C(O)CN(CCO)CCN(CC(=O)O)CC(=O)O,outcome,[2],inactive
Cc1cccc(C(=O)O)c1[N+](=O)[O-],outcome,[2],inactive
Nc1nccs1,outcome,[2],inactive
CC(C)COC(=O)COc1cc(Cl)c(Cl)cc1Cl,outcome,[2],inactive
ON=C1CCCCC1,outcome,[2],inactive
CCCCC(CC)C(=O)OCCOCCOCCOC(=O)C(CC)CCCC (stereo unspecified),outcome,[2],inactive
CC(C)(C)C1CCC(O)CC1 (stereo unspecified),outcome,[2],inactive
OCCOCCOCCOCCOCCO,outcome,[2],inactive
C=CC(=O)CC,outcome,[2],inactive
CCOC(=O)C(C)C(C)=O (stereo unspecified),outcome,[2],inactive
O=C(O)c1ccc(CO)o1,outcome,[2],inactive
CCCCCCC(O)CCCCCCCCCCC(=O)OC (stereo unspecified),outcome,[2],inactive
CC1=CC(=O)CC(C)(C)C1,outcome,[2],inactive
N#CCc1ccccc1[N+](=O)[O-],outcome,[2],inactive
O=[N+]([O-])c1cccc(C(F)(F)F)c1,outcome,[2],inactive
Cc1cccc(Br)c1,outcome,[2],inactive
O=NO,outcome,[2],inactive
CC(C)(N=C=O)c1cccc(C(C)(C)N=C=O)c1,outcome,[2],inactive
Cc1ccc(S(=O)(=O)N=C=O)cc1,outcome,[2],inactive
C=Cc1cccc(C)c1,outcome,[2],inactive
C=C(C)C(=O)OCCN(C)C,outcome,[2],inactive
N#Cc1ccccc1,outcome,[2],inactive
O=S(=O)(O)c1ccc(N=Nc2cc(S(=O)(=O)O)c3ccccc3c2O)c2ccccc12,outcome,[2],inactive
O=C(O[C@@H](C(=O)O)[C@@H](OC(=O)c1ccccc1)C(=O)O)c1ccccc1,outcome,[2],inactive
O=Cc1cccc(Br)c1,outcome,[2],inactive
C/C=C(/C)C#N,outcome,[2],inactive
Cc1cccc(C(=O)O)c1,outcome,[2],inactive
O=C(OCC1CCC2OC2C1)C1CCC2OC2C1 (stereo unspecified),outcome,[2],inactive
CC#N,outcome,[2],inactive
O=C1NC(=O)c2cc([N+](=O)[O-])ccc21,outcome,[2],inactive
C/C=C/C/C=C\CCCCCCCCOC(C)=O,outcome,[2],inactive
C/C=C/C=C/C=O,outcome,[2],inactive
CC(=O)Nc1ccc(N=Nc2cc(C)ccc2O)cc1,outcome,[2],inactive
O=C1OC(=O)c2cc([N+](=O)[O-])ccc21,outcome,[2],inactive
C=CC(=O)OCC(C)OCC(C)OCC(C)OC(=O)C=C (stereo unspecified),outcome,[2],inactive
CCOC(=O)C1=NN(c2ccc(Cl)cc2Cl)C(C)(C(=O)OCC)C1 (stereo unspecified),outcome,[2],inactive
CCCCC(=O)N(C)C,outcome,[2],inactive
COC(=O)CS,outcome,[2],inactive
O=c1[nH]ncc2ccccc12,outcome,[2],inactive
